Screening results from PubChem.
DAX1 inh-1 – DAX1 (NR0B1) inhibitors, primary screen, cell-based, HEK293, Gal4-DAX1, luciferase luminescence; AID 504766, 2011; 340,000 tested, 0.99% active; inhibition, % at 6.75 µM; HEK293 Gal4-DAX1 luciferase reporter; Nuclear receptor subfamily 0 group B member 1 (Homo sapiens), P51843;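 active means inhibition above the mean over all tested compounds plus 3 SD, cut at about 4.2% in these data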;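 further: 0% = DAX1-transfected cells with DMSO and 100% = empty-vector control cells with DMSO; inhibition shows as a rise in luminescence from relieved DAX1 repression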
hcDAF-12 act – H. contortus DAF-12 nuclear receptor activators, primary screen, cell-based, luminescence, HEK293, lit1-tk-luc reporter; 370,000 tested, 1.4% active; HEK293 hcDAF-12 lit1-tk-luc reporter; 0% DMSO, 100% Δ7-dafachronic acid; activation, % at 6.8 µM;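 active means activation above the mean of all tested compounds plus 3 SD, cut at about 5.5% in these data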;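 further: 100% = response to 3 µM Δ7-dafachronic acid high control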
AHR act – AHR activators, primary screen, cell-based, luminescence, luciferase reporter, human; AHR-responsive luciferase reporter cells; 320,000 tested, 2.5% active; AID 2796, 2010; activation, % at 5 µM; in the data active means activation above about 47%;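 further: 0% = vehicle wells and 100% = reference agonist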
hgDAF-12 ag – H. glycines DAF-12 receptor agonists, primary screen, cell-based, luminescence, HEK293, GAL4 fusion, UAS-luciferase; Nuclear hormone receptor DAF-12 (Heterodera glycines), GAL4 fusion; HEK293 GAL4-hgDAF12 UAS-luciferase reporter, agonist luminescence; normalized to butyrate control; activation, % at 6.8 µM; 370,000 tested, 1.8% active; AID 687014, 2013;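 active means activation above a cutoff set at the mean of all screened compounds plus 3 SD, cut at about 10% in these data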;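 further: 0% = DMSO wells and 100% = sodium butyrate wells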
ssDAF12 agonist – S. stercoralis DAF-12 nuclear receptor activators, primary screen, cell-based, luminescence, HEK293, GRIP1 co-expression, lit1-tk-luc. Nuclear hormone receptor DAF-12 (Strongyloides stercoralis). activation, % at 6.8 µM. 370,000 tested, 1% active. HEK293 ssDAF-12/GRIP1 lit1-tk-luc reporter; % of 3 µM dafachronic acid response. AID 652126, 2013;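 active means activation above the mean over all tested compounds plus 3 SD, cut at about 0.9% in these data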;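 further: 0% = DMSO-only wells and 100% = 3 µM delta7-dafachronic acid wells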
DAX1 inh-2 – DAX1 (NR0B1) inhibitors on StAR promoter, primary screen, cell-based, luminescence, SF-1 (NR5A1), full-length DAX-1; HEK293T StAR-luciferase reporter, SF-1/DAX-1 repression relief; 370,000 tested, 1.1% active; inhibition, % at 6.8 µM; AID 652010, 2013;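 active means inhibition above the mean over all tested compounds plus 3 SD, cut at about 3.6% in these data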;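 further: 0% = DAX-1 cells with DMSO and 100% = cells lacking DAX-1 with DMSO; higher inhibition means more luminescence from relief of DAX-1 repression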
hgDAF12 ag – H. glycines DAF-12 receptor agonists, confirmation, cell-based, luminescence, HEK293, GAL4-LBD fusion; shares compounds with hgDAF-12 ag; HEK293 GAL4-hgDAF12 luciferase reporter, agonist mode; percent of butyrate response; activation, % at 6.8 µM; 3,300 tested, 80% active;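 active means mean activation over triplicate wells above the hit cutoff derived from the earlier primary screen, cut at about 11% in these data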;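 further: 0% = DMSO low control and 100% = 2 mM sodium butyrate high control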
LXRb DAF12 ctr – LXR agonists, Gal4 luciferase reporter, confirmation, counter-screen for hgDAF-12 agonist project, cell-based, luminescence, HEK293, H. glycines campaign; shares compounds with hgDAF-12 ag; 24 h; activation, % at 6.8 µM; 3,300 tested, under 10 active;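 active means mean activation of the triplicate above a set limit carried over from the primary screen, none filed active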
Target sequence (P55055 whole entry, looked up, the tested form may be a part): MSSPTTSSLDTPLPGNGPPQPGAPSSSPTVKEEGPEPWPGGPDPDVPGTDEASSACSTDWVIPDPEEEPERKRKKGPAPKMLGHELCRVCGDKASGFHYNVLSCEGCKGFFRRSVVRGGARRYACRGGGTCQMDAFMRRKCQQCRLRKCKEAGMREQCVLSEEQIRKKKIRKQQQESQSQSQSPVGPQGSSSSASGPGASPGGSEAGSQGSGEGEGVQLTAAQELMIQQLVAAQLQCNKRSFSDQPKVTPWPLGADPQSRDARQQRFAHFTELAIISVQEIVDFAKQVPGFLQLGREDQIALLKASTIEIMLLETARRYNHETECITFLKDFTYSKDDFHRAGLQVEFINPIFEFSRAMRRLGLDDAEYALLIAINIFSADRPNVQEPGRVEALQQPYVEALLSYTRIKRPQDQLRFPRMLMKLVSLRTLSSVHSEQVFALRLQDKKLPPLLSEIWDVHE
Numbers without * were called inactive; · = not tested or not shown. A selection: hits, their analogues and other compounds. The true share with any hit is near 5.7%.

SMILES	DAX1 inh-1	hcDAF-12 act	AHR act	hgDAF-12 ag	ssDAF12 agonist	DAX1 inh-2	hgDAF12 ag	LXRb DAF12 ctr
Cc1nc(SCC(=O)Nc2cccc(S(=O)(=O)N3CCOCC3)c2)nc(C)c1C	-0.8	-2.5	-0.5	0.7	-1.1	-1.8	·	·
CCCSc1nsc(NC(=O)CC)n1	0.7	3.9	1.9	17.4*	-0.5	3.0	10.9*	0.7
O=C(/C=C/c1cn(CC(O)CN2CCCCC2)c2ccccc12)c1cccs1 (stereo not given)	-0.5	0.8	7.3	0.7	-1.2	0.0	·	·
CCCOc1ccc(Oc2nc(-c3ccncc3)nc3ccccc23)cc1	-0.7	0.0	5.8	-1.4	-0.5	-0.1	·	·
COc1ccc(NC(=S)NNC(=O)c2cccs2)cc1	1.2	-1.2	2.0	3.4	-0.1	2.5	·	·
O=C1C(Nc2ccccc2)=C2CCCC=C2N1c1ccccc1	2.3	5.4	2.7	13.5*	0.1	4.2*	2.6	0.1
O=C(Nc1cccc([N+](=O)[O-])c1)c1ccc2c(c1)OCCO2	-0.3	-1.6	2.0	8.6	-1.2	1.2	·	·
CN1CCN(S(=O)(=O)c2ccc3c(c2)oc(=O)n3C)CC1	0.4	1.3	11.8	0.4	-0.1	2.0	·	·
COc1ccc2c(c1)c1nnc(SCC(=O)Nc3ccccc3F)nc1n2C	0.2	3.0	8.4	-0.1	0.5	1.0	·	·
CNc1nc(-c2c[nH]c3ccccc23)cs1	0.1	3.0	46.6	-0.4	0.1	-0.8	·	·
COC(=O)[C@]12C[C@H](CC(=O)N3CCOCC3)C(=O)N(Cc3ccccc3)C1=C[C@H](C(C)(C)C)O[C@@H]2C	·	0.1	·	-0.7	-0.7	-0.6	·	·
CCOC(=O)COc1ccccc1C(=O)c1cnn(-c2ccccc2)c1	0.4	4.0	14.4	13.7*	0.1	0.5	5.4	0.1
COC(C(=O)N/N=C(\C)c1ccc(O)cc1)c1ccccc1 (stereo not given)	-0.3	5.1	2.0	13.8*	0.7	1.2	0.8	0.0
C#CCSc1nc(-c2cccs2)ccc1C#N	-0.3	-1.3	9.6	-1.5	-1.4	-0.5	·	·
Cc1ccc(-c2cc(C(=O)NCC3CCCO3)no2)cc1 (stereo not given)	1.4	1.3	-2.0	14.3*	-0.7	3.2	13.1*	0.5
Cc1cc(C(=O)CN2C(=O)c3cccc(N)c3C2=O)c(C)n1Cc1cccs1	1.7	6.0*	31.8	15.0*	1.0*	4.1*	14.8*	1.0
COC(=O)CCc1sc(Nc2ccccc2)nc1-c1ccc(OC)cc1	2.3	3.4	17.0	14.0*	0.2	2.3	12.7*	0.5
O=C(Nc1cccc(Cl)c1)c1ccc2c(c1)OCCO2	1.6	6.5*	1.9	21.0*	0.9	1.9	18.0*	0.9
COc1cc([C@@H]2CC=C(C(=O)O)CN2S(=O)(=O)c2ccc(C)cc2)cc(OC)c1OC	1.0	-2.6	-0.2	0.4	-1.0	0.3	·	·
COC(=O)C(Cc1c[nH]c2ccccc12)NC(C)=O (stereo not given)	1.1	0.3	-3.5	3.8	-0.3	0.1	·	·
CC1(C)CC1C(=O)Nc1ccc([N+](=O)[O-])cc1Br (stereo not given)	-1.3	0.6	0.7	-0.5	-1.2	-0.8	·	·
Cc1ccc(-c2nc3ccc(C)cn3c2Cc2cccc(F)c2)cc1	·	3.5	·	14.7*	0.0	3.6*	5.1	0.2
Cc1cc(C(=O)NNC(=O)c2ccc(NC(=O)CC#N)cc2)c(C)o1	1.9	-0.2	0.0	3.7	-1.2	-0.9	·	·
CCC/C(=N/NC(=O)c1cccc(Cl)c1)c1ccccc1	0.1	2.6	1.1	16.6*	-0.5	1.9	0.2	0.0
CC(C)[C@H](NC(=O)[C@@H]1Cc2c([nH]c3ccccc23)C2c3ccccc3C(=O)N21)C(=O)N1CCC[C@H]1C(=O)O (stereo not given in full)	·	2.0	·	-1.6	0.2	0.8	·	·
SMILES	DAX1 inh-1	hcDAF-12 act	AHR act	hgDAF-12 ag	ssDAF12 agonist	DAX1 inh-2	hgDAF12 ag	LXRb DAF12 ctr
Cc1nc(CN2CCN(Cc3nc(C(c4ccccc4)c4ccccc4)no3)CC2)cs1	·	-0.1	-0.3	-4.6	-1.2	-0.1	·	·
CC(=O)Nc1ccc(Nc2nc(-c3sc(NC(C)=O)nc3C)cs2)cc1	2.6	-2.6	-7.7	1.6	-0.7	-0.6	·	·
Oc1ccccc1-c1nnc(COc2ccccc2)o1	2.2	1.7	1.2	13.7*	-0.4	1.4	8.5	0.2
COC(=O)c1ccc(NC(=O)c2c(Br)cnn2C)cc1	0.5	-1.7	1.8	0.8	-1.0	0.2	·	·
COc1ccc(NC(=O)C(C)N=C2NS(=O)(=O)c3ccccc32)cc1S(N)(=O)=O (stereo not given)	1.0	1.2	0.6	15.0*	-0.9	2.2	-1.6	0.0
C/C(=N\n1cnnc1)c1ccccc1	0.5	-0.3	0.5	1.1	-2.3	-0.2	·	·
O=C(Nc1nc2ccccc2s1)Nc1ccc(F)cc1F	3.3	5.5	70.9*	13.7*	-0.1	1.5	15.4*	0.8
O=C(Cn1c(=O)c(=O)n(Cc2ccccc2)c2ccc(Cl)cc21)Nc1cccc(F)c1	0.9	-0.6	5.6	25.9*	-0.2	0.3	0.3	0.0
CC(C(=O)Nc1sc2c(c1C(=O)NCC1CCCO1)CCC2)N1C(=O)c2ccccc2C1=O (stereo not given)	1.4	-1.6	0.1	-1.2	-0.8	-0.6	·	·
CN1CCN(c2ccc(NC(=O)c3cccs3)cc2)CC1	5.7*	4.3	6.5	15.0*	0.0	4.3*	12.2*	0.7
[O-]/[N+](=C\C=C\c1ccccc1)c1ccccc1	3.2	3.8	0.5	14.4*	0.3	1.4	13.7*	0.5
CCOP(=O)(OCC)C(C)(C)NC(=O)Nc1ccc(Cl)c(Cl)c1	-1.4	-1.0	1.4	-3.2	-0.7	-0.6	·	·
Cc1ccc(C(=O)OCc2nc3ccsc3c(=O)[nH]2)o1	0.4	0.6	3.5	0.5	0.2	0.6	·	·
